Among the test systems are HCT-15 colon; HT29 colon; SNB-75 CNS; SNB-19 CNS; U251 CNS; PC-3 prostate; SK-MEL-5 melanoma; UACC-62 melanoma; LOX IMVI melanoma; SK-MEL-28 melanoma.
Holding throughout (assay): NCI-60 one-dose screen, 48 h (100 = growth as untreated, 0 = no growth, -100 = all killed)
Holding throughout (conditions): 10 µM

The structures appear in SMILES notation. The panel holds about 83,000 compounds, 20% with a hit somewhere; the sample as a whole holds those more often.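 Interpretation: 100, growth as untreated; towards 0, rising growth inhibition; 0, no net growth; 0 to -100, cell death. Compounds scoring below 10 were considered active.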 Values without a mark were called inactive. Calls of active or inactive are those of the source.

In the case of `COc1ccc(-c2[nH]ncc2-c2cc(OC)c(OC)c(OC)c2)cc1`, the growth is 10.3% in the test on HCT-15 colon; -16.6% (active) with HT29 colon; 49.1% in the test with SNB-75 CNS; 44.5% with SNB-19 CNS; 6.25% (active) in the test on U251 CNS; 11.8% in the test on PC-3 prostate. The growth was -22.1% (active) with SK-MEL-5 melanoma, 35.2% in the test with UACC-62 melanoma, 27.8% with LOX IMVI melanoma and 37.2% in the test with SK-MEL-28 melanoma.

As to `C=CCN1C(=O)/C(=C\c2ccc3c(c2)CCC3)SC1=S`, the growth is 98.8% in the test with HCT-15 colon; 97.4% in the test with HT29 colon; 99.9% in the test with SNB-75 CNS; 94.2% in the test with SNB-19 CNS; 100% in the test on U251 CNS; 107% in the test on PC-3 prostate. For the same molecule, the growth in the test with SK-MEL-5 melanoma was 99.6%; in the test with UACC-62 melanoma, 99.2%; in the test on LOX IMVI melanoma, 98.5%; with SK-MEL-28 melanoma it was 113%.

As to `[O-]c1c[n+](-c2ccc(Cl)cc2)no1`, the growth in the test on HCT-15 colon is 99.4%; with HT29 colon, 118%; in the test on SNB-75 CNS, 90.4%; in the test with SNB-19 CNS it was 95.9%; in the test with U251 CNS, 102%; in the test with PC-3 prostate, 91.4%. Moreover, the growth in the test on SK-MEL-5 melanoma is 95.6%; in the test on UACC-62 melanoma, 91.5%; with LOX IMVI melanoma, 98%; in the test with SK-MEL-28 melanoma it was 109%.

Take `COc1cc(C2c3cc4c(cc3C(O)C(CO)C2CO)OCO4)cc(OC)c1OC` (stereo not given): the growth with HCT-15 colon was 61.2%; with HT29 colon, 5.41% (active); in the test on SNB-75 CNS, -4.31% (active); in the test with SNB-19 CNS, 35.8%; with U251 CNS, 22.3%; with PC-3 prostate, 25.3%. Also, the growth with SK-MEL-5 melanoma is 11.1%; with UACC-62 melanoma, 40.8%; with LOX IMVI melanoma it was 43.8%; with SK-MEL-28 melanoma, 44.1%.

As for `COc1ccc(/C=C2\CCC3C(CCCC34OCCO4)C2=O)cc1` (stereo not given), the growth was 66.2% with HCT-15 colon; 80.1% with HT29 colon; 105% with SNB-75 CNS; 90.1% with SNB-19 CNS; 99.2% in the test with U251 CNS; 86.4% in the test with PC-3 prostate. The growth with SK-MEL-5 melanoma is 87.3%; with UACC-62 melanoma it was 81%; with LOX IMVI melanoma, 80.8%; in the test with SK-MEL-28 melanoma it was 95.1%.

Regarding `Cc1cc(O)c(C2=NN(c3ccc(S(N)(=O)=O)cc3)C(c3ccc(N(C)C)cc3)C2)c(C)c1Cl` (stereo not given), the growth in the test with HCT-15 colon is 80.5%; in the test on HT29 colon, 52.7%; in the test on SNB-75 CNS, 78.7%; in the test with SNB-19 CNS it was 107%; with U251 CNS it was 78.3%; in the test with PC-3 prostate, 13.6%. Also, the growth was 79.6% in the test with SK-MEL-5 melanoma, 64.8% in the test with UACC-62 melanoma, 82.8% with LOX IMVI melanoma and 90.2% in the test with SK-MEL-28 melanoma.

`Cc1ccc(-n2c(-c3cc4c([nH]c5ccccc54)c(-c4cccc(O)c4)n3)n[nH]c2=S)cc1`: the growth is 2.88% (active) in the test with HCT-15 colon; -44% (active) with HT29 colon; 5.15% (active) in the test on SNB-75 CNS; 4.47% (active) in the test with SNB-19 CNS; -3.05% (active) in the test on U251 CNS; 19.4% in the test on PC-3 prostate. The growth in the test on SK-MEL-5 melanoma is -17.5% (active); in the test on UACC-62 melanoma, -40.3% (active); with LOX IMVI melanoma, -77% (active); in the test with SK-MEL-28 melanoma, 7.56% (active).

For the molecule `COc1ccc(-c2nnc(COc3ccc(NC(=O)Nc4ccccc4)cc3F)o2)cc1`, the growth in the test with HCT-15 colon is 88.2%; in the test on HT29 colon, 100%; in the test with SNB-75 CNS it was 68.2%; in the test with SNB-19 CNS, 86.8%; in the test with U251 CNS, 85%; with PC-3 prostate it was 65.5%. The growth in the test on SK-MEL-5 melanoma is 89%; in the test on UACC-62 melanoma, 78%; in the test with LOX IMVI melanoma, 89.6%; with SK-MEL-28 melanoma, 98.6%.

For `Cc1ccccc1C1=N[C@@H](Cc2ccccc2)C(=O)c2c(nc3ccccn23)N1`, the growth with HCT-15 colon is 100%; in the test on HT29 colon it was 115%; in the test with SNB-75 CNS, 70.8%; in the test with SNB-19 CNS it was 109%; in the test on U251 CNS it was 100%; in the test on PC-3 prostate it was 89.4%. For the same molecule, the growth with SK-MEL-5 melanoma was 103%; with UACC-62 melanoma, 103%; in the test on LOX IMVI melanoma, 91.7%; in the test with SK-MEL-28 melanoma it was 113%.

On to `COC(=O)c1c(C)nc(Nc2nc3ccccc3s2)nc1-c1ccc(Cl)cc1Cl`, for which the growth with HCT-15 colon was 92.2%; with HT29 colon it was 114%; in the test with SNB-75 CNS, 87.2%; in the test on SNB-19 CNS, 92.3%; with U251 CNS it was 111%; with PC-3 prostate it was 91.3%. Also, the growth with SK-MEL-5 melanoma is 105%; with UACC-62 melanoma, 96.1%; with LOX IMVI melanoma it was 101%; in the test with SK-MEL-28 melanoma, 109%.

On to `COc1ccc2oc(=O)cc(C(c3ccc[nH]3)c3ccc[nH]3)c2c1`, for which the growth in the test with HCT-15 colon was 9.01% (active); in the test on HT29 colon, -10.5% (active); with SNB-75 CNS, 29.6%; in the test with SNB-19 CNS it was 22.1%; in the test with U251 CNS, -7.61% (active); with PC-3 prostate, 20.3%. Also, the growth in the test on SK-MEL-5 melanoma was -31.4% (active); in the test on UACC-62 melanoma it was 30.7%; in the test with LOX IMVI melanoma, 7.59% (active); in the test on SK-MEL-28 melanoma, 37.7%.

Take `Cc1ccc2nc3[nH]c(=O)[nH]c(=O)c3c(N)c2c1`: the growth in the test on HCT-15 colon is 84%; in the test on HT29 colon it was 83.3%; in the test with SNB-75 CNS, 90%; in the test on SNB-19 CNS, 86.2%; in the test with U251 CNS, 89.1%; in the test with PC-3 prostate, 85.6%. Also, the growth in the test on SK-MEL-5 melanoma was 84%; in the test on UACC-62 melanoma, 47.3%; with LOX IMVI melanoma it was 75.2%; in the test with SK-MEL-28 melanoma, 98.3%.

Turning to `COc1cc(OC)cc(-c2n/c(=C\c3c(O)[nH]c4ccc(OC)cc34)cc3c2=Nc2ccccc2-3)c1`, the growth in the test on HCT-15 colon is 44.6%; in the test on HT29 colon it was 15.6%; in the test with SNB-75 CNS, 103%; in the test on SNB-19 CNS it was 78%; with U251 CNS, 19.7%; in the test with PC-3 prostate, 94.9%. For the same molecule, the growth is 94.4% in the test with SK-MEL-5 melanoma, 110% with UACC-62 melanoma, 30.4% with LOX IMVI melanoma and 102% in the test on SK-MEL-28 melanoma.

Regarding `COc1cc(/C=C/C(=O)c2cc(-c3ccccc3)ccc2O)cc(OC)c1OC`, the growth in the test on HCT-15 colon was 70%; in the test on HT29 colon it was 82.4%; in the test with SNB-75 CNS, 93.1%; in the test on SNB-19 CNS it was 93.3%; in the test on U251 CNS it was 75.7%; in the test on PC-3 prostate, 49.4%. Besides, the growth with SK-MEL-5 melanoma is 51.8%; in the test with UACC-62 melanoma, 58.8%; with LOX IMVI melanoma, 52.6%; in the test on SK-MEL-28 melanoma it was 98.1%.

(Values after PubChem BioAssay (NCI).)
